We go through nine molecules from PubChem BioAssay (NCI).

Test systems include NCI-H23 lung; NCI-H226 lung; NCI-H322M lung; HOP-62 NSCLC; NCI-H460 lung; NCI-H522 lung; A549/ATCC NSCLC; 786-0 renal; COLO 205 colon; DU-145 prostate; K-562 leukemia; MALME-3M melanoma; MDA-MB-231 breast; RXF 393 renal; SF-268 CNS; SF-295 CNS; SF-539 CNS; UACC-257 melanoma; M14 melanoma.
Test in all cases: NCI-60 one-dose screen, 48 h (100 = growth as untreated, 0 = no growth, -100 = all killed)
Common to all, as to conditions: 10 µM

Compounds without any hit were thinned out: in the full panel of roughly 83,000, 20% have a hit.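 Testing used 96-well plates and a 48-hour single-concentration exposure. Example: -40 means 40% of the starting cells died.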 Unmarked numbers belong to inactive results. The source made the active and inactive calls. Rule for the calls: active = growth percent below 10; inactive = the rest.

`CCc1ccc(/C(C#N)=C/C=C/c2ccccc2)cc1`: the growth in the test on NCI-H23 lung was 33.4%; in the test on NCI-H226 lung, 67.3%; in the test on NCI-H322M lung, 32.7%; in the test with HOP-62 NSCLC, 34.4%; with NCI-H460 lung it was 13.7%; in the test with NCI-H522 lung, -39.4% (active). The growth with A549/ATCC NSCLC is 28.7%; in the test on 786-0 renal, 63.2%; in the test on COLO 205 colon, -15% (active); in the test with DU-145 prostate, 24.9%; in the test on K-562 leukemia it was 14.9%; in the test on MALME-3M melanoma, 51.2%. In addition, the growth in the test with MDA-MB-231 breast was 63.2%; in the test on RXF 393 renal it was 11.9%; with SF-268 CNS it was 65.1%; in the test with SF-295 CNS, 21.3%; in the test with SF-539 CNS it was 18.6%; in the test on UACC-257 melanoma, 31.5%. In addition, the growth with M14 melanoma was 23.1%.
On to `Cc1cc(O)ccc1O`, for which the growth was 104% in the test on NCI-H23 lung; 96.1% with NCI-H226 lung; 98.5% in the test on NCI-H322M lung; 89.8% in the test with HOP-62 NSCLC; 106% with NCI-H460 lung; 82.9% with NCI-H522 lung. The growth in the test on A549/ATCC NSCLC was 108%; in the test on 786-0 renal it was 75.3%; in the test with COLO 205 colon it was 120%; in the test with DU-145 prostate, 114%; in the test with K-562 leukemia, 94.1%; in the test on MALME-3M melanoma it was 101%. In addition, the growth is 87.3% in the test with MDA-MB-231 breast; 112% in the test on RXF 393 renal; 102% in the test on SF-268 CNS; 129% in the test with SF-295 CNS; 95.5% with SF-539 CNS; 99.5% in the test on UACC-257 melanoma. Moreover, in the test on M14 melanoma, the growth is 96.4%.
For the molecule `Cc1ccc(Cl)cc1N1C(=O)CC(Sc2ccccc2N)C1=O` (stereo not given), the growth was 101% with NCI-H23 lung; 103% with NCI-H226 lung; 127% with NCI-H322M lung; 94.2% with HOP-62 NSCLC; 111% in the test with NCI-H460 lung; 97% in the test with NCI-H522 lung. The growth with A549/ATCC NSCLC is 88.6%; with 786-0 renal, 106%; in the test with COLO 205 colon, 110%; in the test on DU-145 prostate, 123%; in the test with K-562 leukemia, 118%; with MALME-3M melanoma, 138%. Moreover, the growth was 108% in the test with MDA-MB-231 breast; 92.5% in the test on RXF 393 renal; 111% in the test with SF-295 CNS; 105% with SF-539 CNS; 88.4% in the test on UACC-257 melanoma; 118% with M14 melanoma.
For `c1ccc2c(N3CCCCC3)ncnc2c1`, the growth in the test on NCI-H23 lung was 86.4%; in the test with NCI-H226 lung it was 87.2%; with NCI-H322M lung, 117%; in the test on HOP-62 NSCLC, 100%; in the test with NCI-H460 lung, 97.8%; in the test with NCI-H522 lung, 47.6%. Besides, the growth with A549/ATCC NSCLC was 86.9%; in the test with 786-0 renal, 98.7%; in the test on COLO 205 colon, 88.5%; in the test on DU-145 prostate, 112%; in the test with K-562 leukemia, 94.3%; in the test on MALME-3M melanoma, 142%. In addition, the growth in the test with MDA-MB-231 breast was 96.5%; in the test with RXF 393 renal it was 105%; in the test on SF-268 CNS, 102%; in the test with SF-295 CNS, 109%; with SF-539 CNS it was 85.3%; in the test with UACC-257 melanoma it was 90.2%. The growth in the test with M14 melanoma is 100%.
For `CCN(CC)CCNc1ccc(CO)c2sc3ccccc3c(=O)c12`, the growth was 44.9% in the test with NCI-H23 lung; 35.9% in the test on NCI-H226 lung; 50.9% in the test on NCI-H322M lung; 43.3% in the test with HOP-62 NSCLC; 14.5% with NCI-H460 lung; -17.8% (active) with NCI-H522 lung. The growth is 24.2% with A549/ATCC NSCLC; 49.6% in the test with 786-0 renal; 39.3% in the test on DU-145 prostate; 63.4% with K-562 leukemia; 39.8% in the test with MALME-3M melanoma; 50.1% in the test with MDA-MB-231 breast. The growth was 36.6% with RXF 393 renal; 40.5% with SF-268 CNS; 44.9% in the test on SF-295 CNS; 50% in the test on SF-539 CNS; 11.6% with UACC-257 melanoma; 57.5% with M14 melanoma.
With `CN(C)/N=C/c1ccccc1O`, the growth was 113% in the test with NCI-H23 lung; 98.6% with NCI-H226 lung; 89.7% in the test with NCI-H322M lung; 109% in the test on HOP-62 NSCLC; 100% with NCI-H460 lung; 96.2% with NCI-H522 lung. Further, the growth was 104% with A549/ATCC NSCLC; 92.8% in the test with 786-0 renal; 112% in the test with COLO 205 colon; 125% with DU-145 prostate; 120% in the test on K-562 leukemia; 109% with MALME-3M melanoma. Besides, the growth is 106% in the test on MDA-MB-231 breast; 106% in the test with SF-268 CNS; 112% in the test on SF-295 CNS; 94.6% in the test with SF-539 CNS; 109% with UACC-257 melanoma; 106% in the test with M14 melanoma.
Take `C/C(O)=C(\C=N\C(N)=S)C(=O)Nc1ccccc1`: the growth is 94.5% in the test on NCI-H23 lung; 87.1% with NCI-H226 lung; 104% with NCI-H322M lung; 90.9% in the test with HOP-62 NSCLC; 99.9% with NCI-H460 lung; 83.7% in the test on NCI-H522 lung. Besides, the growth is 100% in the test on A549/ATCC NSCLC; 105% in the test on 786-0 renal; 104% in the test with COLO 205 colon; 109% in the test on DU-145 prostate; 107% in the test with K-562 leukemia; 92.2% in the test with MDA-MB-231 breast. Besides, the growth in the test on RXF 393 renal is 107%; in the test with SF-268 CNS, 101%; in the test with SF-295 CNS, 110%; with SF-539 CNS, 114%; with UACC-257 melanoma, 97.7%; in the test with M14 melanoma, 105%.
As for `CC(=O)Nc1cccc(Cl)c1C`, the growth in the test with NCI-H23 lung is 103%; with NCI-H226 lung, 102%; in the test with NCI-H322M lung, 94%; with HOP-62 NSCLC, 100%; with NCI-H460 lung, 106%; in the test with NCI-H522 lung, 87.7%. Moreover, the growth was 88.2% in the test on A549/ATCC NSCLC; 96.5% in the test on 786-0 renal; 107% in the test with COLO 205 colon; 106% with DU-145 prostate; 101% with MALME-3M melanoma; 99.5% with MDA-MB-231 breast. Moreover, the growth was 106% with RXF 393 renal; 92.3% with SF-268 CNS; 105% in the test with SF-295 CNS; 107% in the test on SF-539 CNS; 84.9% in the test with UACC-257 melanoma; 108% with M14 melanoma.
For the molecule `O=C(CCl)Nc1ccc2c(c1)C(=O)c1ccc(NC(=O)CCl)cc1C2=O`, the growth in the test on NCI-H23 lung was -68.7% (active); with NCI-H226 lung, -11.6% (active); in the test on NCI-H322M lung it was -36.5% (active); in the test with HOP-62 NSCLC, -64.7% (active); in the test on NCI-H460 lung, -45.9% (active); in the test with NCI-H522 lung it was -65.2% (active). Moreover, the growth in the test with A549/ATCC NSCLC was 0.12% (active); with 786-0 renal, -66.9% (active); with COLO 205 colon, -50.8% (active); in the test with DU-145 prostate, -55.7% (active); in the test with K-562 leukemia, -14.9% (active); with MDA-MB-231 breast it was -48.2% (active). For the same molecule, the growth was -86% (active) in the test with RXF 393 renal; -66.6% (active) in the test with SF-268 CNS; -22.6% (active) with SF-295 CNS; -92.2% (active) with SF-539 CNS; -12.2% (active) in the test with UACC-257 melanoma; -55.5% (active) with M14 melanoma.
